Source: PubChem BioAssay (EPA / NIEHS)
Several values for one entry are separate records, joined by “and”; a condition that tells them apart may be missing. Equal values may be shown once. A structure can be active in one record and inactive in another. Activity calls are given as the source filed them. How the source made its calls: active means hit-call score of the fitted dose curve at least 0.9, where 1 is the maximum; inactive means score below 0.9.

Tests used:
[1] = read-out: Monokine induced gamma interferon (MIG), CXCL9 (gene 4283); experiment: BSK_BE3C_MIG: BioMAP Diversity Plus: BE3C Assay for Monokine induced gamma interferon (MIG) Biomarker Activity (AID 2283035); conditions: primary human bronchial epithelial cells; actives raise or lower the signal
Method in brief: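 hu bronchial epithelial 1° cells, 24 h cpd; MIG by ELISA; bidirectional fit, DMSO = baseline.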

[2] = read-out: Transforming growth factor beta 1 (TGFb1), TGFB1 (gene 7040); experiment: BSK_BE3C_TGFb1: BioMAP Diversity Plus: BE3C Assay for Transforming growth factor beta 1 (TGFb1) Biomarker Activity (AID 2283036); conditions: primary human bronchial epithelial cells; actives raise or lower the signal
Method in brief: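 TGF-b1 measured via ELISA, 24 h after chemical dosing of human bronchial epithelial cells (BE3C). Overt cytotoxicity assessed in parallel by SRB (0.1%, TCA-fixed, 560 nm); analysis bidirectional relative to DMSO.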

[3] = read-out: Plasminogen activator inhibitor-1 (PAI1), SERPINE1 (gene 5054); experiment: BSK_BE3C_PAI1: BioMAP Diversity Plus: BE3C Assay for Plasminogen activator inhibitor-1 (PAI1) Biomarker Activity (AID 2283037); conditions: primary human bronchial epithelial cells; actives raise or lower the signal
Method in brief: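 In this multiplexed primary-cell system, bronchial epithelial cells receive test chemical and are sampled at 24 h. PAI-1 is read by ELISA, with DMSO serving as negative control for bidirectional fitting.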

[4] = read-out: urokinase plasminogen activator (uPA), PLAU (gene 5328); experiment: BSK_BE3C_uPA: BioMAP Diversity Plus: BE3C Assay for urokinase plasminogen activator (uPA) Biomarker Activity (AID 2283038); conditions: primary human bronchial epithelial cells; actives raise or lower the signal
Method in brief: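 Primary human bronchial epithelial cells, uPA measured by ELISA 24 h after dosing. Bidirectional change relative to DMSO; cytotoxicity checked in parallel cultures by sulforhodamine B total-protein staining.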

[5] = read-out: Urokinase-type plasminogen activator receptor (uPAR), PLAUR (gene 5329); experiment: BSK_BE3C_uPAR: BioMAP Diversity Plus: BE3C Assay for Urokinase-type plasminogen activator receptor (uPAR) Biomarker Activity (AID 2283039); conditions: primary human bronchial epithelial cells; actives raise or lower the signal
Method in brief: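 Chemically treated human bronchial epithelial cells (lung primary) are assayed for uPAR by ELISA after 24 h, with data fitted in both directions using DMSO as negative control.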

[6] = read-out: Interleukin-6 (IL6), IL6 (gene 3569); experiment: BSK_CASM3C_IL6: BioMAP Diversity Plus: CASM3C Assay for Interleukin-6 (IL6) Biomarker Activity for (AID 2283040); conditions: primary human coronary artery smooth muscle cells; actives raise or lower the signal
[7] = read-out: Tissue plasminogen activator (tPA), PLAT (gene 5327); experiment: BSK_BE3C_tPA: BioMAP Diversity Plus: BE3C Assay for Tissue plasminogen activator (tPA) Biomarker Activity (AID 2283041); conditions: primary human bronchial epithelial cells; actives raise or lower the signal
Method in brief: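 Using human lung primary bronchial epithelial cells, tPA was measured by ELISA 24 h after dosing; data fitted relative to DMSO.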

[8] = read-out: Interleukin-8 (IL8), CXCL8 (gene 3576); experiment: BSK_CASM3C_IL8: BioMAP Diversity Plus: CASM3C Assay for Interleukin-8 (IL8) Biomarker Activity (AID 2283042); conditions: primary human coronary artery smooth muscle cells; actives raise or lower the signal;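 further: IL-8 protein level quantified by ELISA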
[9] = read-out: Human Leukocyte Antigen - DR isotype (HLADR), HLA-DRA (gene 3122); experiment: BSK_CASM3C_HLADR: BioMAP Diversity Plus: CASM3C Assay for Human Leukocyte Antigen - DR isotype (HLADR) Biomarker Activity (AID 2283043); conditions: primary human coronary artery smooth muscle cells; actives raise or lower the signal;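 further: cell-surface HLA-DR protein level quantified by ELISA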
[10] = read-out: Macrophage colony-stimulating factor (MCSF), CSF1 (gene 1435); experiment: BSK_CASM3C_MCSF: BioMAP Diversity Plus: CASM3C Assay for Macrophage colony-stimulating factor (MCSF) Biomarker Activity (AID 2283044); conditions: primary human coronary artery smooth muscle cells; actives raise or lower the signal;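 further: M-CSF protein amount quantified by ELISA after 24 h exposure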
[11] = read-out: Low-density lipoprotein receptor (LDLR), LDLR (gene 3949); experiment: BSK_CASM3C_LDLR: BioMAP Diversity Plus: CASM3C Assay for Low-density lipoprotein receptor (LDLR) Biomarker Activity (AID 2283045); conditions: primary human coronary artery smooth muscle cells; actives raise or lower the signal;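 further: LDLR protein level on the cell surface quantified by ELISA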
[12] = read-out: Monocyte Chemoattractant Protein-1 (MCP1), CCL2 (gene 6347); experiment: BSK_CASM3C_MCP1: BioMAP Diversity Plus: CASM3C Assay for Monocyte Chemoattractant Protein-1 (MCP1) Biomarker Activity (AID 2283046); conditions: primary human coronary artery smooth muscle cells; actives raise or lower the signal;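 further: MCP-1 level quantified by ELISA 24 h after dosing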
[13] = BSK_CASM3C_Proliferation: Cell Proliferation Assessment in the BioMAP Diversity Plus: CASM3C Assay (AID 2283047); conditions: primary human coronary artery smooth muscle cells;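 further: sulforhodamine B total protein stain as relative cell number at 560 nm; sub-confluent cells exposed 48 h before staining; fitted both ways against DMSO so gain or loss of cell number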
[14] = read-out: Monokine induced gamma interferon (MIG), CXCL9 (gene 4283); experiment: BSK_CASM3C_MIG: BioMAP Diversity Plus: CASM3C Assay for Monokine induced gamma interferon (MIG) Biomarker Activity (AID 2283048); conditions: primary human coronary artery smooth muscle cells; actives raise or lower the signal;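 further: MIG protein level measured by ELISA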
[15] = read-out: serum amyloid A (SAA), SAA1 (gene 6288); experiment: BSK_CASM3C_SAA: BioMAP Diversity Plus: CASM3C Assay for serum amyloid A (SAA) Biomarker Activity (AID 2283049); conditions: primary human coronary artery smooth muscle cells; actives raise or lower the signal;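 further: SAA protein level quantified by ELISA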
[16] = BSK_CASM3C_SRB: Viability Assessment in the BioMAP Diversity Plus: CASM3C Assay (AID 2283050); conditions: primary human coronary artery smooth muscle cells;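 further: total protein by SRB staining as cytotoxicity measure in parallel cultures; cells exposed to compound for 24 h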
[17] = read-out: Thrombomodulin, THBD (gene 7056); experiment: BSK_CASM3C_Thrombomodulin: BioMAP Diversity Plus: CASM3C Assay for Thrombomodulin Biomarker Activity (AID 2283051); conditions: primary human coronary artery smooth muscle cells; actives raise or lower the signal;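 further: thrombomodulin protein level measured by ELISA 24 h after dosing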
[18] = read-out: Tissue Factor, F3 (gene 2152); experiment: BSK_CASM3C_TissueFactor: BioMAP Diversity Plus: CASM3C Assay for Tissue Factor Biomarker Activity (AID 2283052); conditions: primary human coronary artery smooth muscle cells; actives raise or lower the signal;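 further: cell surface tissue factor protein level read by ELISA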
[19] = read-out: Interferon-gamma inducible Protein 10 (IP10), CXCL10 (gene 3627); experiment: BSK_hDFCGF_IP10: BioMAP Diversity Plus: hDFCGF Assay for Interferon-gamma inducible Protein 10 (IP10) Biomarker Activity (AID 2283053); conditions: primary human foreskin fibroblasts; actives raise or lower the signal
Method in brief: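 Chemical-treated human skin fibroblasts (primary) were sampled at 24 h for IP-10 by ELISA. Both increases and decreases relative to DMSO were scored.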

[20] = read-out: Urokinase-type plasminogen activator receptor (uPAR), PLAUR (gene 5329); experiment: BSK_CASM3C_uPAR: BioMAP Diversity Plus: CASM3C Assay for Urokinase-type plasminogen activator receptor (uPAR) Biomarker Activity (AID 2283054); conditions: primary human coronary artery smooth muscle cells; actives raise or lower the signal;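 further: cell-surface uPAR protein level quantified by ELISA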

Measured: AC50

c1ccc2sc(SNC3CCCCC3)nc2c1
inactive: [1] | [2] | [3] | [4] | [5] | [6] | [7] | [8] | [9] | [10] | [11] | [12] | [13] | [14] | [15] | [16] | [17] | [18] | [19] | [20]

COc1ccccc1N
inactive: [1] | [2] | [3] | [4] | [5] | [6] | [7] | [8] | [9] | [10] | [11] | [12] | [13] | [14] | [15] | [16] | [17] | [18] | [19] | [20]

Cc1ccc(OP(=O)(Oc2ccc(C)cc2C)Oc2ccc(C)cc2C)c(C)c1
active: [3] 6.01 µM | [7] 3.86 µM | [10] 0.0882 µM
inactive: [1] | [2] | [4] | [5] | [6] | [8] | [9] | [11] | [12] | [13] | [14] | [15] | [16] | [17] | [18] | [19] | [20]

CCCCN(CCCC)C(=S)[S-].CCCCN(CCCC)C(=S)[S-].[Ni+2]
inactive: [1] | [2] | [3] | [4] | [5] | [6] | [7] | [8] | [9] | [10] | [11] | [12] | [13] | [14] | [15] | [16] | [17] | [18] | [19] | [20]

O=C(O)C1(c2ccc3c(c2)OC[C@H](Cc2ccc(-c4ccccc4)cc2)[C@H]3O)CCCC1
inactive: [6] | [8] | [10] | [11] | [12] | [14] | [15] | [16] | [17] | [18]
active: [1] 19.9 µM | [2] 13 µM | [3] 12.4 µM | [4] 13.8 µM | [5] 14.1 µM | [7] 4.2 µM | [9] 25 µM | [13] 33.3 µM | [19] 7.31 µM | [20] 28 µM

N#CCCC(Br)(C#N)CBr (centres undefined)
active: [1] 36.8 µM | [2] 20 µM | [3] 20 µM | [4] 20 µM | [5] 20 µM | [6] 20 µM | [7] 9.86 µM | [8] 20 µM | [9] 8.75 µM | [10] 20 µM | [11] 12.2 µM | [12] 20 µM | [13] 3.93 µM | [14] 33.8 µM | [15] 11.8 µM | [16] 20 µM | [17] 20 µM | [18] 12.7 µM | [19] 3.73 µM | [20] 15.6 µM

Cc1cc(C(C)(C)c2ccc(O)c(C)c2)ccc1O
inactive: [1] | [4] | [8] | [11] | [12] | [14] | [19]
active: [2] 10 µM | [3] 10 µM | [5] 3.66 µM | [6] 10 µM | [7] 15.2 µM | [9] 17.4 µM | [10] 15.2 µM | [13] 15.7 µM | [15] 17 µM | [16] 14.9 µM | [17] 3.01 µM | [18] 8.57 µM | [20] 17.1 µM

CC1(C)[C@H](C(=O)O[C@H](C#N)c2cccc(Oc3ccccc3)c2)[C@@H]1/C=C(\Cl)C(F)(F)F
active: [11] 3.39 µM | [17] 5.06 µM and 7.16 µM
inactive: [1] | [2] | [3] | [4] | [5] | [6] | [7] | [8] | [9] | [10] | [11] | [12] | [13] | [14] | [15] | [16] | [18] | [19] | [20]

CC(C)O.CC(C)O.OCCN(CCO)CCO.OCCN(CCO)CCO.[Ti]
active: [19] 30.9 µM
inactive: [1] | [2] | [3] | [4] | [5] | [6] | [7] | [8] | [9] | [10] | [11] | [12] | [13] | [14] | [15] | [16] | [17] | [18] | [20]

CCOC(=O)C(SP(=S)(OC)OC)c1ccccc1 (centres undefined)
active: [9] 20 µM | [10] 20 µM | [13] 20 µM | [17] 20 µM | [18] 3.97 µM
inactive: [1] | [2] | [3] | [4] | [5] | [6] | [7] | [8] | [11] | [12] | [14] | [15] | [16] | [19] | [20]

Nc1c(Oc2ccccc2)cc(O)c2c1C(=O)c1ccccc1C2=O
inactive: [1] | [2] | [4] | [5] | [6] | [7] | [8] | [9] | [10] | [11] | [12] | [13] | [14] | [15] | [16] | [17] | [18] | [20]
active: [3] 2.43 µM | [19] 17 µM

C=CC(Cl)CCl (centres undefined)
active: [12] 0.0777 µM
inactive: [1] | [2] | [3] | [4] | [5] | [6] | [7] | [8] | [9] | [10] | [11] | [13] | [14] | [15] | [16] | [17] | [18] | [20]

CC(C)N(C(=O)CCl)c1ccccc1
inactive: [1] | [2] | [3] | [4] | [5] | [7]
active: [6] 32.9 µM | [8] 27.1 µM | [9] 6.14 µM | [10] 13.3 µM | [11] 5.57 µM | [12] 6.89 µM | [13] 6.4 µM | [14] 12.4 µM | [15] 4.5 µM | [16] 6.28 µM | [17] 2.75 µM | [18] 20 µM | [20] 11 µM
